# Measurements taken from PubChem BioAssay (NCI).
# Values joined by “and” are separate entries in the source; they are usually repeats but may differ in a detail not shown here. Equal values may be shown once. Compounds without any hit were thinned out: in the full panel of roughly 83,000, 20% have a hit.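 Percent growth is the endpoint: 0 to 100 indicates growth inhibition (40 means 60% inhibition), 0 means no net growth, and negative values indicate cell death.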 Active and inactive are the calls of the source. The calls were made as follows: active = growth percent below 10; inactive = the rest.
# Test system: SNB-75 CNS
# Experiment: NCI-60 one-dose screen, 48 h (100 = growth as untreated, 0 = no growth, -100 = all killed)
# Details: 10 µM unless noted
row,SMILES,growth
1,COc1ccc(C(=O)c2ccc(OC)c(OC)c2OC)cc1,-3.95% (active)
2,O=C1/C(=C/c2ccccc2)CN(C(=O)C(Cl)Cl)C/C1=C\c1ccccc1,43.9% (inactive)
3,C=C(C)[C@@H]1CC[C@]2(C(=O)O)CC[C@]3(C)[C@H](CC[C@@H]4[C@@]5(C)CCC(N)C(C)(C)[C@@H]5CC[C@]43C)[C@@H]12 (stereo partly drawn),95.8% (inactive)
4,N#C/C(=C\c1ccc(Br)cc1)n1nnc2c(F)cccc21,18.8% (inactive)
5,COC1=CC(=O)C(OC)=C(O)C1=O,77% (inactive)
6,CC(C)(C)c1cc(NC(=O)Nc2ccc(-c3cn4c(n3)sc3cc(OCCN5CCOCC5)ccc34)cc2)no1,45.4% (inactive) and -7.53% (active)
7,COc1cccc(C2C(C#N)=C(N)Oc3cc(OCCCCCC[P+](c4ccccc4)(c4ccccc4)c4ccccc4)ccc32)c1 (stereo not drawn),-71.3% (active)
8,COc1ccc(-c2ccccc2)cc1-c1c(Nc2cc(Cl)cc(Cl)c2O)c(=O)c1=O,-8.42% (active)
9,Cc1ccc(S(=O)(=O)Nc2cc(Sc3ccccc3)c(O)c3ccccc23)cc1,98.4% (inactive)
10,COC(=O)c1[nH]nc(OC)c1C1(C(C#N)c2nc3ccccc3s2)CCCc2ccccc21 (stereo not drawn),86.4% (inactive)
11,COc1ccc(-c2cc(-c3cccc(Cl)c3)c(C#N)c(=O)[nH]2)c(OC)c1,72.7% (inactive)
12,Cc1nc(-n2[nH]c(=O)ccc2=O)sc1N=Nc1ccccc1,95.7% (inactive)
13,COc1ccc(-c2csc(NC(=O)CN3CCN(CCO)CC3)n2)cc1NS(=O)(=O)c1cccc2c(N(C)C)cccc12,78.2% (inactive)
